Reference: PubChem BioAssay AID1159580 (chemical genetic matrix, 2015)
Several values for one entry are separate records, joined by “and”; a condition that tells them apart may be missing. Equal entries are not always repeated. In all, about 5,500 compounds went through this assay and about 2,000 (36%) were called active. Inconclusive results (about 18%) are left out. No stated cut-off is given here; in the data, active means normalized growth mostly below about 0.91 (no sharp cut-off); inconclusive means no clear call, values can overlap the other calls; inactive means mostly above about 0.92. The list shows a part of the results.

Assay: chemical genetic growth profiling, strain panel (AID 1159580);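 further: tested at 20 µM; growth read once vehicle control cultures reached saturation at 30 °C; 1 = growth at the plate median or of vehicle wells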
Details: S. cerevisiae deletion strains, growth OD

Measured: normalized growth

CC(C)c1nc(N(C)S(C)(=O)=O)nc(-c2ccc(F)cc2)c1/C=C/[C@@H](O)C[C@@H](O)CC(=O)O
0.996 (inactive) and 0.12 (active): locus YJL095W, strain BCK1, stronger effect = lower value
1 (inactive) and 0.0994 (active): locus YHR030C, strain SLT2, stronger effect = lower value
inactive: locus YAL013W, strain DEP1, stronger effect = lower value 0.988 | locus YAL026C, strain drs2, stronger effect = lower value 0.98 | locus YAL030W, strain snc1, stronger effect = lower value 0.998 | locus YBL061C, strain skt5, stronger effect = lower value 1.02 | locus YBR009C, strain hhf1, stronger effect = lower value 0.998 | locus YBR021W, strain FUR4, stronger effect = lower value 0.96 | locus YBR023C, strain chs3, stronger effect = lower value 1.02 | locus YBR171W, strain sec66, stronger effect = lower value 1.01 | locus YBR229C, strain ROT2, stronger effect = lower value 1.01 | locus YBR231C, strain swc5, stronger effect = lower value 0.922 | locus YBR279W, strain paf1, stronger effect = lower value 0.99 | locus YCL011C, strain gbp2, stronger effect = lower value 1.01 | locus YCL016C, strain dcc1, stronger effect = lower value 0.998 | locus YCL029C, strain bik1, stronger effect = lower value 1.01 | locus YCL069W, strain vba3, stronger effect = lower value 1.02 | locus YCR088W, strain abp1, stronger effect = lower value 1.03 | locus YDL005C, strain med2, stronger effect = lower value 1.02 | locus YDL035C, strain GPR1, stronger effect = lower value 1 | locus YDL040C, strain nat1, stronger effect = lower value 1.01 | locus YDL074C, strain BRE1, stronger effect = lower value 0.995 | locus YDL101C, strain DUN1, stronger effect = lower value 0.996 | locus YDL134C, strain PPH21, stronger effect = lower value 0.995 | locus YDL185W, strain tfp1, stronger effect = lower value 0.928 | locus YDL192W, strain arf1, stronger effect = lower value 1 | locus YDR001C, strain nth1, stronger effect = lower value 1.03 | locus YDR069C, strain doa4, stronger effect = lower value 0.971 | locus YDR101C, strain arx1, stronger effect = lower value 0.999 | locus YDR150W, strain NUM1, stronger effect = lower value 1.01 | locus YDR159W, strain sac3, stronger effect = lower value 0.998 | locus YDR162C, strain NBP2, stronger effect = lower value 0.961 | locus YDR195W, strain ref2 1.09 | locus YDR297W, strain sur2, stronger effect = lower value 0.977 | locus YDR318W, strain mcm21, stronger effect = lower value 1.01 | locus YDR334W, strain swr1, stronger effect = lower value 0.982 | locus YDR335W, strain msn5, stronger effect = lower value 1.02 | locus YDR388W, stronger effect = lower value 1.01 | locus YDR392W, strain spt3, stronger effect = lower value 1.02 | locus YDR502C, strain sam2, stronger effect = lower value 1 | locus YEL003W, strain gim4, stronger effect = lower value 1.02 | locus YEL037C, strain rad23, stronger effect = lower value 1.01 | locus YEL061C, strain CIN8 (second series), stronger effect = lower value 1.02 | locus YEL061C, strain CIN8, stronger effect = lower value 0.998 | locus YER015W, strain faa2, stronger effect = lower value 0.99 | locus YER016W, strain bim1, stronger effect = lower value 1.01 | locus YER110C, stronger effect = lower value 0.999 | locus YER111C, strain swi4, stronger effect = lower value 1.02 | locus YER155C, strain BEM2 (second series), stronger effect = lower value 1.02 | locus YER155C, strain BEM2, stronger effect = lower value 0.99 | locus YER167W, strain BCK2, stronger effect = lower value 1 | locus YFR010W, strain ubp6, stronger effect = lower value 0.995 | locus YGL078C, strain dbp3, stronger effect = lower value 0.997 | locus YGL086W, strain mad1, stronger effect = lower value 1.01 | locus YGL167C, strain pmr1, stronger effect = lower value 1.01 | locus YGL173C, strain kem1, stronger effect = lower value 1 | locus YGL227W, strain vid30, stronger effect = lower value 1.02 | locus YGL240W, strain doc1, stronger effect = lower value 1.03 | locus YGL248W, strain PDE1, stronger effect = lower value 0.993 | locus YGL253W, strain hxk2, stronger effect = lower value 1.01 | locus YGR078C, strain PAC10, stronger effect = lower value 1.01 | locus YGR135W, strain pre9, stronger effect = lower value 0.987 | locus YGR229C, strain SMI1, stronger effect = lower value 1.01 | locus YGR252W, strain gcn5, stronger effect = lower value 1.04 | locus YHR013C, strain ard1, stronger effect = lower value 0.972 | locus YHR027C, strain rpn1, stronger effect = lower value 1.01 | locus YHR079C, strain IRE1 (second series), stronger effect = lower value 1 | locus YHR094C, strain hxt1, stronger effect = lower value 1.01 | locus YHR129C, strain ARP1, stronger effect = lower value 0.99 | locus YHR142W, strain chs7, stronger effect = lower value 1.02 | locus YHR200W, strain rpn10, stronger effect = lower value 1 | locus YIL066C, strain RNR3, stronger effect = lower value 1.02 | locus YIL073C, strain SPO22, stronger effect = lower value 1 | locus YIL125W, strain kgd1, stronger effect = lower value 1.02 | locus YIR030C, strain dcg1, stronger effect = lower value 1.01 | locus YJL092W, strain hpr5, stronger effect = lower value 1.03 | locus YJL095W, strain BCK1 (second series), stronger effect = lower value 0.986 | locus YJL115W, strain asf1, stronger effect = lower value 1 | locus YJL129C, strain trk1, stronger effect = lower value 1.08 | locus YJL134W, strain LCB3, stronger effect = lower value 1 | locus YJL154C, strain vps35, stronger effect = lower value 1.01 | locus YJL164C, strain tpk1, stronger effect = lower value 1 | locus YJL166W, strain qcr8, stronger effect = lower value 0.994 | locus YJL168C, strain set2, stronger effect = lower value 1.01 | locus YJL187C, strain SWE1 (second series), stronger effect = lower value 1 | locus YJL187C, strain SWE1, stronger effect = lower value 0.998 | locus YJR043C, strain POL32, stronger effect = lower value 0.997
active: locus YAL021C, strain ccr4, stronger effect = lower value 0.839 | locus YDR137W, strain rgp1, stronger effect = lower value 1.34 [resistant] | locus YHR079C, strain IRE1, stronger effect = lower value 0.127 | locus YJR066W, strain TOR1, stronger effect = lower value 0.00783
